# Experiments:
# [1] = target: T1, Serine/threonine-protein kinase DCLK2 (Homo sapiens) (UniProt Q8N568); conditions: at 1 µM
# T1 sequence (whole entry): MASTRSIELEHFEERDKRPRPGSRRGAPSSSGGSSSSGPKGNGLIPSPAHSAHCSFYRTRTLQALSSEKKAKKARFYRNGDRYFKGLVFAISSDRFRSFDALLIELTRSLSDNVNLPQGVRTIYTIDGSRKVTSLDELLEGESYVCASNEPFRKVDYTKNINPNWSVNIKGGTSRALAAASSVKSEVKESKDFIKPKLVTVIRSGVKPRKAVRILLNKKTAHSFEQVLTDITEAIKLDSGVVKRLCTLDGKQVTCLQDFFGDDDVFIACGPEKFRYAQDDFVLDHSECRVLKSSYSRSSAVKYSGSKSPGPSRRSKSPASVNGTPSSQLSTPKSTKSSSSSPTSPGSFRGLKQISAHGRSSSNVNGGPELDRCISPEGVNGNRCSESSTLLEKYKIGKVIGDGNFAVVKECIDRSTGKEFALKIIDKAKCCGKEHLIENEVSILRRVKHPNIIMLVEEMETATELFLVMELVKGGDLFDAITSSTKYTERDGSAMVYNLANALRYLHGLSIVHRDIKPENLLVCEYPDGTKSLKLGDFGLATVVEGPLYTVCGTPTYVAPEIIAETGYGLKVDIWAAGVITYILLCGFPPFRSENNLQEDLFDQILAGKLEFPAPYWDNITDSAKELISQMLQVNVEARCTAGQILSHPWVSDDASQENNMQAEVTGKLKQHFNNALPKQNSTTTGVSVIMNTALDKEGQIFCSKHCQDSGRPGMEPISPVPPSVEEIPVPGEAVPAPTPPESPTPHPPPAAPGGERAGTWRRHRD
# [2] = target: Death-associated protein kinase 1 (Homo sapiens) (UniProt P53355); conditions: at 10 µM
# Chain of Death-associated protein kinase 1 (Homo sapiens) (P53355 whole entry, looked up): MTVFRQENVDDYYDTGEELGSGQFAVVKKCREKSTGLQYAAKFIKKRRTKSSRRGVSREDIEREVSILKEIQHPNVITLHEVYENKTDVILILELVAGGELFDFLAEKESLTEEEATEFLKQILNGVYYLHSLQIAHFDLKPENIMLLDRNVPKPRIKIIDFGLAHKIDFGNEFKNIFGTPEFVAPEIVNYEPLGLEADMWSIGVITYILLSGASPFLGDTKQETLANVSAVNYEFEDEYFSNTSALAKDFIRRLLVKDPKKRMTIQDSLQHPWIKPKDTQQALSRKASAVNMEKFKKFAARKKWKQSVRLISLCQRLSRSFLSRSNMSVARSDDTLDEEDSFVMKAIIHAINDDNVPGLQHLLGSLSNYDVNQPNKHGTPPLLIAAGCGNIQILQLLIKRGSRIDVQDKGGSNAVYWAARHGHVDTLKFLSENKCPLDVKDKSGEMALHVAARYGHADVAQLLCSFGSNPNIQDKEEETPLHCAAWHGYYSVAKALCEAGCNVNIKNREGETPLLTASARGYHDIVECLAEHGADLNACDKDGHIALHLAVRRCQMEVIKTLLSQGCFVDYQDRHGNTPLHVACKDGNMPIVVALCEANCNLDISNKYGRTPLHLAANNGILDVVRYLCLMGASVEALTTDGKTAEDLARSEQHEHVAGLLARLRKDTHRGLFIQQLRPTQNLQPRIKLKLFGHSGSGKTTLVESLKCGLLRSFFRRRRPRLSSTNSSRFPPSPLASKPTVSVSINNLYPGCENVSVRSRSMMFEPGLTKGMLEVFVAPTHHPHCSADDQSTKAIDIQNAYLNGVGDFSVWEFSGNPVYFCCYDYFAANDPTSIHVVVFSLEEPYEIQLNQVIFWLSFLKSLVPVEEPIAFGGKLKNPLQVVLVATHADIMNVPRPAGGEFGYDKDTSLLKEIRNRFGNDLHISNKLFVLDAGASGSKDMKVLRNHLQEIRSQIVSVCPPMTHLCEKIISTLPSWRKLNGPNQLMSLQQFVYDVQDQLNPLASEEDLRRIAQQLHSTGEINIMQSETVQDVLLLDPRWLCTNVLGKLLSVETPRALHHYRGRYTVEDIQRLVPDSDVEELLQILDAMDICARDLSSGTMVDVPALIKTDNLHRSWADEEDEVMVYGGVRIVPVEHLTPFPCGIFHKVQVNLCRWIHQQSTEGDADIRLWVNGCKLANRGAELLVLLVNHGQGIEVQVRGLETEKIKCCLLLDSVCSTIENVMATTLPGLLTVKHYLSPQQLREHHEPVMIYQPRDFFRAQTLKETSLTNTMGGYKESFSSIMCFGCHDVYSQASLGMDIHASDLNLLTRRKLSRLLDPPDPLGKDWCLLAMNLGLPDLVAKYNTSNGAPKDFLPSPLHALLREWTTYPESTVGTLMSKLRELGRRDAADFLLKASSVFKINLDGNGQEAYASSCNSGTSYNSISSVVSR
# [3] = target: T2, Serine/threonine-protein kinase 17A (Homo sapiens) (UniProt Q9UEE5); conditions: at 1 µM
# T2 sequence (whole entry): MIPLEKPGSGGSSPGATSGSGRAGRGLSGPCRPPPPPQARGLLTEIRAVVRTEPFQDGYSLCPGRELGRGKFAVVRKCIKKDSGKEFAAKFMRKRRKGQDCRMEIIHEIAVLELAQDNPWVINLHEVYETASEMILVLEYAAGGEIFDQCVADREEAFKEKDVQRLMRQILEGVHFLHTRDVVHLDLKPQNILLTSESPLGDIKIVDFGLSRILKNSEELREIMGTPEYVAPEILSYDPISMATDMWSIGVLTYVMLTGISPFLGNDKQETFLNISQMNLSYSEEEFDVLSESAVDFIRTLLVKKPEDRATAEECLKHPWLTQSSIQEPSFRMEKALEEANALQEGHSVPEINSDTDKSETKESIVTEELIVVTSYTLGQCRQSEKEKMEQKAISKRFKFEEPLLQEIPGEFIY
# [4] = target: T2, Serine/threonine-protein kinase 17A (Homo sapiens); conditions: at 10 µM
# [5] = target: T3, Ephrin type-A receptor 1 (Homo sapiens) (UniProt P21709); conditions: at 1 µM
# T3 sequence (whole entry): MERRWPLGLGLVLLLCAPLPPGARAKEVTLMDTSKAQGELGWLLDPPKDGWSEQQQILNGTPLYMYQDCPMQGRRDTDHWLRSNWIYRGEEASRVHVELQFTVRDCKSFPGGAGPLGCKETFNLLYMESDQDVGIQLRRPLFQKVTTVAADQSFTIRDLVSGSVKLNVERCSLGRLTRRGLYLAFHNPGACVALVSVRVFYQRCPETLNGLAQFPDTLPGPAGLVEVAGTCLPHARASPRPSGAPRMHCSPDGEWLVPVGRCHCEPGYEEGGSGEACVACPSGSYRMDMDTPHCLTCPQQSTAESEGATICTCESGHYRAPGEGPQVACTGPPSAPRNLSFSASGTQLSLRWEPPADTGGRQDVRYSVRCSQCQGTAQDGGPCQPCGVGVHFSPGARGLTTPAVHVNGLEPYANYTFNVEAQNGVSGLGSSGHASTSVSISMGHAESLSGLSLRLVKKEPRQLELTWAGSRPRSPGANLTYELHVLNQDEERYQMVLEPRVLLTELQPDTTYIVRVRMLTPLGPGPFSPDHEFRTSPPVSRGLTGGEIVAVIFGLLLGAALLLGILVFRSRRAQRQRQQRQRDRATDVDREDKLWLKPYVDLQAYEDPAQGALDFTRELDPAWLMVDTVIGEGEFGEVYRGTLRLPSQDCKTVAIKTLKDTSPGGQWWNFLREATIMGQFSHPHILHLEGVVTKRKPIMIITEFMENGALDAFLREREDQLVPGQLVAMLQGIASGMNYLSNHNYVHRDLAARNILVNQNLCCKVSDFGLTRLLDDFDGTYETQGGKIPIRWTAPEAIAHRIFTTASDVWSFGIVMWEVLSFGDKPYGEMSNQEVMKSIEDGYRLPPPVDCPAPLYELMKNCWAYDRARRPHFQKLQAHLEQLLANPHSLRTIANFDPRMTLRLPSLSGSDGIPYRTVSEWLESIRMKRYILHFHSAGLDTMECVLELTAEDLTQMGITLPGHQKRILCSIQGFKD
# [6] = target: T3, Ephrin type-A receptor 1 (Homo sapiens); conditions: at 10 µM
# [7] = target: T1, Serine/threonine-protein kinase DCLK2 (Homo sapiens); conditions: at 10 µM
# [8] = target: T4, Myotonin-protein kinase (Homo sapiens) (UniProt Q09013); conditions: at 1 µM
# T4 sequence (whole entry): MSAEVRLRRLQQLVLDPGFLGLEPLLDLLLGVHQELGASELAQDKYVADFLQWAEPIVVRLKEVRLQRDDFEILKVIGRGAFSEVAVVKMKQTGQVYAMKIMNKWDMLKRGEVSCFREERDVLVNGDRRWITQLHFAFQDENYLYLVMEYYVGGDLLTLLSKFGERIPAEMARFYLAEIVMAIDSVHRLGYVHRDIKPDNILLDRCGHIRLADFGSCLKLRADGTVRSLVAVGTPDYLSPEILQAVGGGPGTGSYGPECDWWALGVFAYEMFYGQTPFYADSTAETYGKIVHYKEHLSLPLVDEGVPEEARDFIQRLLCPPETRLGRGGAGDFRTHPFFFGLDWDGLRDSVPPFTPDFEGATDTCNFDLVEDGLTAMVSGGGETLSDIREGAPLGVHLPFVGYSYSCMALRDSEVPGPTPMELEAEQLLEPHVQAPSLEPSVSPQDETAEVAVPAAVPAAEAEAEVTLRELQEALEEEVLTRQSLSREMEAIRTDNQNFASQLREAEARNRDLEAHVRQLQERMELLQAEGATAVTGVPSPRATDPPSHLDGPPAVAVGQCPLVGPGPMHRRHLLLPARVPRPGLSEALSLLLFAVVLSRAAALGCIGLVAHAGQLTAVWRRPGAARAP
# [9] = target: T4, Myotonin-protein kinase (Homo sapiens); conditions: at 10 µM
# [10] = target: T5, Dual specificity tyrosine-phosphorylation-regulated kinase 2 (Homo sapiens) (UniProt Q92630); conditions: at 10 µM
# T5 sequence (whole entry): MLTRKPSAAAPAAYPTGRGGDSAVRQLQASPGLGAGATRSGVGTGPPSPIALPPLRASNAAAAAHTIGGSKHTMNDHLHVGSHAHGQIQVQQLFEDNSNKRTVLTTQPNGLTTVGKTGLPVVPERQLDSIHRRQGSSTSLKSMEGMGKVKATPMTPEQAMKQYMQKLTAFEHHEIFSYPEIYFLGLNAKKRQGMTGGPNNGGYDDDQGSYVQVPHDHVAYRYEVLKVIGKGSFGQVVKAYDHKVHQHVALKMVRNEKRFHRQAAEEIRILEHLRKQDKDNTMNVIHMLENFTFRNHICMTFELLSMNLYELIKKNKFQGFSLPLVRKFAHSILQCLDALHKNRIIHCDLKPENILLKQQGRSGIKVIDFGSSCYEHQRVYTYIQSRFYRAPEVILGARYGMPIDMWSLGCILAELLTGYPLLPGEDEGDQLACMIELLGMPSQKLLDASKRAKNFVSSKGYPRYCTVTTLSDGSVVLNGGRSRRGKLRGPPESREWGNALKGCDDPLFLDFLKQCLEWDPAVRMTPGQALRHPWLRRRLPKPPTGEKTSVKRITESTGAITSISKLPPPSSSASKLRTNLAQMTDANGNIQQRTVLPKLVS
# [11] = target: T5, Dual specificity tyrosine-phosphorylation-regulated kinase 2 (Homo sapiens); conditions: at 1 µM
# [12] = target: T6, Ephrin type-A receptor 3 (Homo sapiens) (UniProt P29320); conditions: at 1 µM
# T6 sequence (whole entry): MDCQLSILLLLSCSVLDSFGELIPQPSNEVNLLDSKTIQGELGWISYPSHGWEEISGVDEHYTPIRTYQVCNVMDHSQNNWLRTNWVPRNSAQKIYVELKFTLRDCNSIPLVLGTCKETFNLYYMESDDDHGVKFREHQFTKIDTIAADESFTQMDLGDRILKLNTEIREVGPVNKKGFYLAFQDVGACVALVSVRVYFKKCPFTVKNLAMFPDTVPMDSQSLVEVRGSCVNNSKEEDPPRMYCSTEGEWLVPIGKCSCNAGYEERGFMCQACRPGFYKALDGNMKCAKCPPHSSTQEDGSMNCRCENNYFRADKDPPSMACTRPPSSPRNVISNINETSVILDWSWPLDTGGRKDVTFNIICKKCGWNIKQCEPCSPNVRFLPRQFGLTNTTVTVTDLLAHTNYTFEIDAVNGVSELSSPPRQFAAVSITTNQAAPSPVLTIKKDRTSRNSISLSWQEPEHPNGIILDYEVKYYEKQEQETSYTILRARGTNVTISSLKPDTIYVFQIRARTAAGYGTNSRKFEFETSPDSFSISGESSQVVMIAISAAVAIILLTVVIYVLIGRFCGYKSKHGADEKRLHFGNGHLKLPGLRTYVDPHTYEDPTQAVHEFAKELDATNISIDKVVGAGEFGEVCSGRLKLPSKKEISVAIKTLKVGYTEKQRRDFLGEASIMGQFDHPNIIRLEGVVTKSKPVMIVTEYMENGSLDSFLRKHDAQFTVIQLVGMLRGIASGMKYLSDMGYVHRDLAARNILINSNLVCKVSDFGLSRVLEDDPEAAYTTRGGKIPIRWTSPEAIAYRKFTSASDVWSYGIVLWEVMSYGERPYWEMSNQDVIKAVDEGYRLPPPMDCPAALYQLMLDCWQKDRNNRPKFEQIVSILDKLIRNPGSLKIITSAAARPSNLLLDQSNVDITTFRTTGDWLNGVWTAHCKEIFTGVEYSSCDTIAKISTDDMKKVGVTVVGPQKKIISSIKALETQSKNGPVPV
# [13] = target: Death-associated protein kinase 2 (Homo sapiens) (UniProt Q9UIK4); conditions: at 1 µM
# Chain of Death-associated protein kinase 2 (Homo sapiens) (Q9UIK4 whole entry, looked up): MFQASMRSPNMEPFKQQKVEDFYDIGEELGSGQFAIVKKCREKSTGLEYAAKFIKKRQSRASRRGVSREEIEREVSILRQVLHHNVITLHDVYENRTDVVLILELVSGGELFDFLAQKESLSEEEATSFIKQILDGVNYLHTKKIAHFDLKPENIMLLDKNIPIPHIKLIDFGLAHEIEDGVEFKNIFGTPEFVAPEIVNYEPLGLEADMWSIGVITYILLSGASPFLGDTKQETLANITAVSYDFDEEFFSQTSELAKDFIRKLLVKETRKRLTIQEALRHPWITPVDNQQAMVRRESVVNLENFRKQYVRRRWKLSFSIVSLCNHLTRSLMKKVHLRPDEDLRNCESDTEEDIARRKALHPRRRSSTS
# [14] = target: Death-associated protein kinase 2 (Homo sapiens) (UniProt Q9UIK4); conditions: at 10 µM
smiles,measurement,setting,value
CCOc1nc(NC(=O)Cc2cc(OC)ccc2OC)cc(N)c1C#N,residual activity,[1],138%
CCOC(=O)c1c(C)[nH]c(/C=C2\C(=O)Nc3ccccc32)c1C,residual activity,[2],99%
same,residual activity,[3],86%
same,residual activity,[4],75%
same,residual activity,[5],83%
same,residual activity,[6],118%
O=C1NC(=O)C(c2cn(CCCn3ccnc3)c3ccccc23)=C1Nc1ccccc1,residual activity,[1],100%
same,residual activity,[7],79%
same,residual activity,[8],120%
same,residual activity,[9],124%
O=S(=O)(NCCNC/C=C/c1ccc(Br)cc1)c1cccc2cnccc12,residual activity,[7],100%
same,residual activity,[6],63%
NC(=O)c1cccc(-c2cc(Nc3ccc(OC(F)(F)F)cc3)ncn2)c1,residual activity,[4],145%
same,residual activity,[10],91%
same,residual activity,[6],96%
O=C1Cc2c([nH]c3ccc(Br)cc23)-c2ccccc2N1,residual activity,[8],97%
same,residual activity,[9],83%
same,residual activity,[3],76%
same,residual activity,[4],39%
same,residual activity,[11],92%
same,residual activity,[10],45%
same,residual activity,[5],91%
same,residual activity,[6],78%
same,residual activity,[12],83%
COc1cc2c(cc1OC)-c1n[nH]c(Nc3cccc(F)c3)c1C2,residual activity,[13],99%
same,residual activity,[14],107%
same,residual activity,[1],109%
same,residual activity,[7],132%
same,residual activity,[9],136%
same,residual activity,[4],53%
same,residual activity,[6],34%
same,residual activity,[12],83%
N#C/C(=C1/Nc2ccccc2S1)c1ccnc(NCCc2cccnc2)n1,residual activity,[9],78%
same,residual activity,[3],60%
same,residual activity,[4],37%
same,residual activity,[11],19%
same,residual activity,[10],2%

# From ChEMBL document CHEMBL2218924, “A broad activity screen in support of a chemogenomic map for kinase signalling research and drug discovery” (Biochem J, 2013)
